Records with an inconclusive call do not appear. Calls of active or inactive are those of the source. Calls come from the whole dose curve.
What follows are compounds tested against Acetylcholinesterase (Homo sapiens) (UniProt P22303) (assay: Acetylcholinesterase (AChE) small molecule antagonists: colormetric cell-based qHTS assay (AID 1347395; note: nearly all actives have a fitted effect of over 30% in size)). Settings: SH-SY5Y cells AChE activity, colorimetric (Ellman); series mostly up to 115 µM; activity, negative = inhibition: at the top concentration.
Chain of Acetylcholinesterase (Homo sapiens) (P22303 whole entry, looked up): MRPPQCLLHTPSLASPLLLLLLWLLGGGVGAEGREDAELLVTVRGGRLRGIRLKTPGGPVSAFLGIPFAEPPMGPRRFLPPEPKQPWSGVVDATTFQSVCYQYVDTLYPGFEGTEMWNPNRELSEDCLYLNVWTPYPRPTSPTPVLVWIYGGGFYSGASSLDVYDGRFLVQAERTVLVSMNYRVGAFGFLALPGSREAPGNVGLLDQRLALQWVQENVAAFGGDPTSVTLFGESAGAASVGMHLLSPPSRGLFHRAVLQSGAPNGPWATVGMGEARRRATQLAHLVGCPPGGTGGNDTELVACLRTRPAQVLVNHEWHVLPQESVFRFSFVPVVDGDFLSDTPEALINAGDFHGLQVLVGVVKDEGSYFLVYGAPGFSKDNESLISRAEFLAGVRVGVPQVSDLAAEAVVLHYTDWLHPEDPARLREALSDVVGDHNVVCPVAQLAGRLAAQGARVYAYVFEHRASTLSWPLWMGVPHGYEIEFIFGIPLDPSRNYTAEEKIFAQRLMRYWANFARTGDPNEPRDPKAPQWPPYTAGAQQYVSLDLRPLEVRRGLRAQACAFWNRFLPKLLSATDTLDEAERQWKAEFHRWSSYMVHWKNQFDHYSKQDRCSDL
Description: National Center for Advancing Translational Sciences [NCATS]
Division of Preclinical Innovation [DPI]
U.S. Environmental Protection Agency [EPA]
National Institutes of Environmental Health Sciences [NIEHS]
National Toxicology Program [NTP]
U.S. Food and Drug Administration [FDA]
Acetylcholinesterase (AChE) is the primary cholinesterase in the body that hydrolyzes a key neurotransmitter, acetylcholine. Inhibition of AChE activity can lead to neurotoxicity. The known inhibitors include organophosphorous pesticides (OP), chemical warfare agents, drugs, and various phytochemicals.
A homogenous cell-based assay using the Amplite Colormetric acetylcholinesterase assay kit (AAT Bioquest, Sunnyvale, CA) was used to evaluate the chemicals in the Tox21 10K library that inhibit AChE activity. The assay uses 5, 5-dithiobis-(2-nitrobenzoic acid) (DTNB) to quantify the thiocholine produced from the hydrolysis of acetylthiocholine by AChE from the SH-SY5Y cells.
Tox21 Assay Protocol Summary:
For the cell-based AChE assay, 2,000 SH-SY5Y cells in 4 uL/well were dispensed into black, clear-bottom 1536-well plates using a Multidrop Combi dispenser (Thermo Scientific, MA). The assay plates were incubated overnight at 37 C to allow cells to attach to the wells, followed by the transfer of 23 nL of compound or DMSO (vehicle control) by a Pintool Station (Wako Automation, CA). The plates were incubated for 30 min at 37 C and 5% CO2, followed by the addition of 4 uL of detection cocktail solution (DTNB, acetylthiocholine) into each well using a Flying Reagent Dispenser (Beckman Coulter, CA) and then 90 min incubation at 37 C.
% is set by controls: 0 for no effect and ±100 for the full control effect.

Question: Which “activity, negative = inhibition” value does the source give for `O=C(O)C[C@H](NC(=O)OCc1ccccc1)C(=O)O` here?
Answer: 0.307% (inactive)

Question: `Cc1ccnc(NS(=O)(=O)c2ccc(N)cc2)n1` was tested. Which “activity, negative = inhibition” value did it give?
Answer: -0.433% [at 52.9 µM] (inactive)

Question: For `Nc1ccc2cc(S(=O)(=O)O)cc(O)c2c1`, which “activity, negative = inhibition” value is on record?
Answer: 6.11% (inactive)

Question: How did the “activity, negative = inhibition” value turn out when `N#CC1(O)CCCCC1` was run?
Answer: 2.27% (inactive)

Question: For `O=C1OCCN1/N=C/c1ccc([N+](=O)[O-])o1`, which “activity, negative = inhibition” value is on record?
Answer: -14.1% [at 52.9 µM] (inactive)

Question: Which Potency does the source give for `CC1Cc2ccccc2N1NC(=O)c1ccc(Cl)c(S(N)(=O)=O)c1` (stereo not given) here?
Answer: inactive

Question: `NNC(=O)c1cccc(C(=O)NN)c1` was tested. Which “activity, negative = inhibition” value did it give?
Answer: 3.16% (inactive)

Question: For `O=C1c2ccccc2Cc2ccccc21`, which “activity, negative = inhibition” value is on record?
Answer: -4.04% (inactive)

Question: With `C[C@H]1C[C@H](O)c2ccsc2S1(=O)=O` as the compound, how does the “activity, negative = inhibition” value read?
Answer: -0.252% [at 52.9 µM] (inactive)

Question: With `COc1ccc(/C(C)=C/C(=O)O)c(OC)c1` as the compound, how does the “activity, negative = inhibition” value read?
Answer: -0.337% [at 52.9 µM] (inactive)

Question: With `CN(C)CCN(Cc1ccsc1)c1ccccn1` as the compound, how does the “activity, negative = inhibition” value read?
Answer: -3.39% [at 52.9 µM] (inactive)

Question: For `CC(=O)Oc1ccc2c(c1)CC[C@@H]1[C@@H]2CC[C@]2(C)[C@@H](O)CC[C@@H]12`, which “activity, negative = inhibition” value is on record?
Answer: -1.1% [at 52.9 µM] (inactive)

Question: How did the “activity, negative = inhibition” value turn out when `CCCCCCCCC1CO1` (stereo not given) was run?
Answer: 3.52% (inactive)

Question: Which “activity, negative = inhibition” value does the source give for `C/C=C(\C)C(=O)OCCc1ccccc1` here?
Answer: -0.707% (inactive)

Question: How did the “activity, negative = inhibition” value turn out when `CC(=O)C(=O)CC(C)C` was run?
Answer: -0.291% (inactive)

Question: With `CCCCCN(CCCOC)C(=O)C(CCC(=O)O)NC(=O)c1ccc(Cl)c(Cl)c1` (stereo not given) as the compound, how does the “activity, negative = inhibition” value read?
Answer: -0.673% [at 52.9 µM] (inactive)

Question: How did the Potency turn out when `O=C(O)c1ccccc1C(c1ccc(O)cc1)c1ccc(O)cc1` was run?
Answer: inactive

Question: `CC(C)OCC1CO1` (stereo not given) was tested. Which “activity, negative = inhibition” value did it give?
Answer: 2.46% (inactive)

Question: With `CCCOC(=O)c1cc(O)c(O)c(O)c1` as the compound, how does the Potency read?
Answer: inactive

Question: For `CC/C=C\CCOC(=O)CCCCC`, which “activity, negative = inhibition” value is on record?
Answer: 3.26% (inactive)

Question: Which activity, negative = inhibition does the source give for `O=c1[nH]c(=O)c2[nH]c(=O)[nH]c2[nH]1` here?
Answer: 0.0138% [at 10.5 µM] (inactive)

Question: `CC(C(=O)O)c1cccc(C(=O)c2ccccc2)c1` (stereo not given) was tested. Which Potency did it give?
Answer: inactive

Question: With `O=C(O)c1ccc(Cl)cc1Cl` as the compound, how does the “activity, negative = inhibition” value read?
Answer: -0.116% (inactive)

Question: For `Nc1cccc(O)c1`, which “activity, negative = inhibition” value is on record?
Answer: 1.26% (inactive)

Question: With `C=Cc1ccc(O)c(OC)c1` as the compound, how does the “activity, negative = inhibition” value read?
Answer: 3.59% (inactive)

Question: For `CCCCOC(=O)c1ccccc1C(=O)OCC(CC)CCCC` (stereo not given), which “activity, negative = inhibition” value is on record?
Answer: -0.707% (inactive)

Question: Which Potency does the source give for `CCCCCC/C(C=O)=C\c1ccccc1` here?
Answer: inactive

Question: For `CCOC(C)OCC`, which “activity, negative = inhibition” value is on record?
Answer: 7.91% (inactive)

Question: How did the Potency turn out when `c1cc(-c2ccncc2)ccn1` was run?
Answer: inactive

Question: For `C=CC(C)(C)CC(=O)OC`, which “activity, negative = inhibition” value is on record?
Answer: -1.07% (inactive)

Question: For `CCCOCCOCCO`, which “activity, negative = inhibition” value is on record?
Answer: 2.9% (inactive)

Question: `CCCCCCCCCCCC(=O)N(CC)CC` was tested. Which “activity, negative = inhibition” value did it give?
Answer: -2.32% (inactive)

Question: `C#CC(C)(CC)OC(=O)c1ccccc1C(=O)O` (stereo not given) was tested. Which “activity, negative = inhibition” value did it give?
Answer: -0.252% [at 52.9 µM] (inactive)

Question: How did the “activity, negative = inhibition” value turn out when `Cc1cc(C(C)(C)C)c(O)c(C)c1Cn1c(=O)n(Cc2c(C)cc(C(C)(C)C)c(O)c2C)c(=O)n(Cc2c(C)cc(C(C)(C)C)c(O)c2C)c1=O` was run?
Answer: -0.639% (inactive)

Question: How did the “activity, negative = inhibition” value turn out when `Nc1nc(N)c2nc(CNc3ccc(C(=O)N[C@@H](CCC(=O)O)C(=O)O)cc3)cnc2n1` was run?
Answer: 1.96% (inactive)

Question: Which “activity, negative = inhibition” value does the source give for `ONc1ccccc1` here?
Answer: 3.03% (inactive)

Question: How did the “activity, negative = inhibition” value turn out when `CC(=O)[O][Al][O]C(C)=O` was run?
Answer: 4.58% (inactive)

Question: How did the “activity, negative = inhibition” value turn out when `C=Cc1ccccc1` was run?
Answer: -0.904% (inactive)

Question: For `O=C(O)CCCCC1CCSS1` (stereo not given), which Potency is on record?
Answer: inactive

Question: Which “activity, negative = inhibition” value does the source give for `CC(C)C(C)(C)C(C)(C)C(C)(C)S` here?
Answer: -17.5% (inactive)
